FEN1 inh = qHTS Assay for the Inhibitors of Human Flap endonuclease 1 (FEN1); P39748; Recombinant FEN1 flap cleavage, fluorescence, 15 min; Potency, µM (series often up to 114 µM), inactives show at the highest dose activity change, negative = inhibition, most hits filed as inhibitors; 390,000 compounds, 0.35% hits; AID 588795, 2011; further: on the % scale 0 is the no-effect control and ±100 the full control effect; nearly all actives have a fitted effect of over 65% in size
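Recombinant FEN1 (10 nM) was preincubated with pin-transferred compounds for 15 min at room temperature, then flap DNA substrate (50 nM final) was added. Plates were read at 0 and 15 min, and normalized concentration–response data were fitted to a four-parameter Hill equation.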
WRN helicase inh = qHTS for Inhibitors of WRN Helicase; WRN helicase unwinding, fluorescent forked duplex, kinetic; Bifunctional 3'-5' exonuclease/ATP-dependent helicase WRN (Homo sapiens), Q14191; Potency, µM (doses to about 114 µM), for the others: at the highest dose activity change, negative = inhibition, usual class: inhibitors; 360,000 compounds, 0.46% hits; further: on the % scale 0 is the no-effect control and ±100 the full control effect; nearly all actives have a fitted effect of over 55% in size
Target sequence (Q14191 whole entry, looked up): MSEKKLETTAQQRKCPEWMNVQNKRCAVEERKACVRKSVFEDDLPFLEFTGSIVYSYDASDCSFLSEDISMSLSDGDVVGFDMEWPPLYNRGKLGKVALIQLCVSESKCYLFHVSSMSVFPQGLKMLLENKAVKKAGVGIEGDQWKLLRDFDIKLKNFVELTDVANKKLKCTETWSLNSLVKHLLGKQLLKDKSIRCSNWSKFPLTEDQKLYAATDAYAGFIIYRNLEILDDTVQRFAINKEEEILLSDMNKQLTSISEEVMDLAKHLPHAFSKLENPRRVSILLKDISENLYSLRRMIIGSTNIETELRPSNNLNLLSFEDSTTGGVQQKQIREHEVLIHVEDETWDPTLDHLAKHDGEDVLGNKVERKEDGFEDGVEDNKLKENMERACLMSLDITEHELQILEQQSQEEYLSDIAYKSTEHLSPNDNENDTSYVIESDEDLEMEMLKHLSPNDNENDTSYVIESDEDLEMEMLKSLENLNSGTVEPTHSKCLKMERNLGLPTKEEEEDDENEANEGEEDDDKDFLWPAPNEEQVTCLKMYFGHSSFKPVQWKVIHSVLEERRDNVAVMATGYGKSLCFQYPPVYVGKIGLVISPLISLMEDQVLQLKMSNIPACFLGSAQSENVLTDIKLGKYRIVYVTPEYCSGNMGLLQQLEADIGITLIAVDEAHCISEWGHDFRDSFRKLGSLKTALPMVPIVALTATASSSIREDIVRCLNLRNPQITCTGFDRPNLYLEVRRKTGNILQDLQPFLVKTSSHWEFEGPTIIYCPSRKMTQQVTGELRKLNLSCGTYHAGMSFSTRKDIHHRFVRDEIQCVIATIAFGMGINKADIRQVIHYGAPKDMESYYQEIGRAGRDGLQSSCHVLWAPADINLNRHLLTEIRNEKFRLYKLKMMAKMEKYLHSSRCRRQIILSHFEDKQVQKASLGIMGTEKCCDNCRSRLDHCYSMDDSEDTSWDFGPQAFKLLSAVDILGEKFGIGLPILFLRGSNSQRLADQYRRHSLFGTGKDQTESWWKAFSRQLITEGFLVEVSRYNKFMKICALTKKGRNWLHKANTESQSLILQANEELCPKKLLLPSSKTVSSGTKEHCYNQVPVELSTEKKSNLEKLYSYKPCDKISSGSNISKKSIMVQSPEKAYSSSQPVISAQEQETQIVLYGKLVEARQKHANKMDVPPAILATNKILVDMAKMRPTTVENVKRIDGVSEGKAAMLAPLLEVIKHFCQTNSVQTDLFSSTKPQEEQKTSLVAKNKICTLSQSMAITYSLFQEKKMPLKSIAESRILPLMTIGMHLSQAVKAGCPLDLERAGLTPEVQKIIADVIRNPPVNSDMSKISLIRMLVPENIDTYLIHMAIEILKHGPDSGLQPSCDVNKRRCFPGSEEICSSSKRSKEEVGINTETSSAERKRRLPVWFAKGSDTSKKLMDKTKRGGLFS
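Kinetic fluorescence helicase assay: unwinding of a quenched forked DNA duplex (100 nM final) with 2 mM ATP final raises red fluorescence (525/598 nm). Compounds sat 15 min at room temperature with 20 nM WRN beforehand.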
POLB inh = qHTS Assay for Inhibitors of DNA Polymerase Beta. Pol beta primer extension/strand displacement, fluorescence kinetic. Potency, µM (top dose mostly 114 µM), for inactives: at the highest dose activity change, negative = inhibition, hits mostly inhibitors. 340,000 compounds, 1.3% hits; further: on the % scale 0 is the no-effect control and ±100 the full control effect
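Curves were derived by four-parameter Hill fits of normalized qHTS data. The kinetic fluorescent primer-extension read was taken at 0 and 10 min after 50 nM substrate, following a 15 min room-temperature preincubation of 10 nM enzyme with compounds.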
Pol iota inh = qHTS for Inhibitors of Polymerase Iota | 390,000 compounds, 1% hits | Potency, µM (top dose mostly 115 µM), inactives show at the highest dose activity, negative = inhibition, hits mostly inhibitors | AID 588590, 2011 | Pol iota fluorescent replication assay, 10 min | DNA polymerase iota (Homo sapiens), Q9UNA4
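Pol iota at 10 nM preincubated 15 min with compounds at room temperature; reaction started with fluorescent substrate, 50 nM final. Fluorescence read kinetically at 0 and 10 min; buffer-only wells as negative control.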
Pol kappa inh = qHTS for Inhibitors of Polymerase Kappa. DNA polymerase kappa (Homo sapiens), Q9UBT6. purified Pol kappa, fluorescent DNA synthesis assay, 10 min. Potency, µM (doses to about 107 µM), inactives show at the top dose activity, negative = inhibition, usual class: inhibitors. 400,000 compounds, 0.53% hits. AID 588579, 2011; further: on the % scale 0 is the no-effect control and ±100 the full control effect
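50 nM final substrate added after 15 min RT preincubation of 10 nM Pol kappa with compound; fluorescence read at 0 and 10 min.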
Pol eta inh = qHTS for Inhibitors of Polymerase Eta | DNA polymerase eta (Homo sapiens), Q9Y253 | recombinant Pol eta, fluorescent DNA replication assay | Potency, µM (doses to about 114 µM), for the others: at the top dose activity change, negative = inhibition, actives largely listed as inhibitors | 390,000 compounds, 1.2% hits | AID 588591, 2011; further: on the % scale 0 is the no-effect control and ±100 the full control effect
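Fluorescent replication assay: 50 nM final substrate added after a 15 min room-temperature compound preincubation with 10 nM enzyme. Signal taken at 0 min and again at 10 min.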
The depositor's hits bear a star; ? = inconclusive; / = no result shown; ! = repeats disagree; [ ] = dose if it differs, or a comment. An excerpt weighted towards active compounds, which were near 2.4% of everything screened. The call rests on the fitted dose curve; in most records, active means well fitted curve in the direction sought with a large enough effect; inconclusive means small, poorly fitted or top-dose-only effect, or another doubt; inactive means no such curve, though single readings can be large; an effect the other way counts as inactive or inconclusive. Potency means the concentration at half of the fitted maximal effect.

SMILES	FEN1 inh	WRN helicase inh	POLB inh	Pol iota inh	Pol kappa inh	Pol eta inh
Cc1ccc(S(=O)(=O)N2CCCCC2C(=O)NCc2ccco2)cc1 (configuration not stated)	2%	-8%	8%	89µM*	-30%	?
CCOc1ccc(NC(=O)/C(C#N)=C/c2cn(CC(=O)O)c3ccccc23)cc1	11%	-21%	-9%	99%	-17%	-18%
COc1ccc(C(=O)Nc2nnc(CC(=O)N/N=C/c3ccc(O)cc3O)s2)cc1	/	/	5µM*	/	/	/
Clc1ccccc1-c1nn2c(-c3cc(-c4ccccc4)n[nH]3)nnc2s1	-1%	/	/	?	-6%	/
COc1cccc(C2C(C(=O)/C=C/c3ccco3)=C(O)C(=O)N2CCN2CCOCC2)c1 (configuration not stated)	-15%	-10%[57.1 µM]	-8%	?	-40%	-19%
CCOc1ccc(CNC(=O)CSc2nnc(C)c3c(C)n(-c4ccc(Cl)cc4)nc23)cc1	4%	/	12%	40%	4%	-12%
CCNc1ncc2nc(-c3cccs3)c(=O)n(Cc3cccs3)c2n1	/	/	/	/	-5%[60.1 µM]	/
CN(C)c1ccc(C=Nc2ccccc2C(N)=O)cc1	6%	-4%	-4%	89µM*	-11%	-3%
O=C(COC(=O)c1ccc([N+](=O)[O-])o1)NC1CCCC1	?	-9%	/	79µM*	-13%	?
Nc1nc(NCc2cccc(Cl)c2)c2[nH]cnc2n1	10%	/	/	9%	-2%	/
CC1C(=O)N(Cc2cn(Cc3ccco3)nn2)CCS(=O)(=O)N1Cc1ccc(-c2cccnc2)cc1 (configuration not stated)	/	50µM*	/	/	/	/
CCOC(=O)CNS(=O)(=O)c1cc(-c2nnc(Nc3cccc(O)c3)c3ccccc23)ccc1C	?	/	3%	89µM*	?	-7%
CC(C)c1ccc(/C=C/c2[nH]c(=O)[nH]c(=O)c2[N+](=O)[O-])cc1	-15%	2%	2%	?	-7%	?
OC1OC[C@H](O)[C@H](O)[C@H]1O (some centres not stated)	/	/	/	/	14%[60.1 µM]	/
Cc1ccc(CSc2oc(-c3ccco3)nc2S(=O)(=O)c2ccc(Br)cc2)cc1	-17%	/	-27%	56µM*	?	-9%
COc1ccc(Oc2ncc3nc(-c4cc(F)cc(F)c4)c(=O)n(C[C@H]4CCCO4)c3n2)cc1	/	/	/	/	-9%[60.1 µM]	/
CC(=O)NCCNc1nc(-c2cccnc2)nc2ccccc12	/	/	/	/	4%[60.1 µM]	/
O=c1c2c([N+](=O)[O-])cc([N+](=O)[O-])cc2sn1-c1ccc(Br)cc1	-9%	79µM*	15%	1%	-8%	-8%
O=C(Nc1ccncc1)c1cc2ccccc2cc1O	3%	-19%	/	7.9µM*	-1%	-12%
CC(=C\c1ccco1)/C=C1/SC(=S)N(CC(=O)O)C1=O	-3%	-29%	20µM*	?	?	40µM*
N#C/C(=C\c1ccccc1OCc1ccc(C(=O)O)cc1)c1ccccc1	-17%	-11%	-1%	5%	0%	-8%
CS(=O)(=O)Nc1cccc(-c2cn3c(n2)SCC3)c1	20µM*	-11%	0%	?	32µM*	-3%
O=C(O)c1cccc(N2C(=O)c3ccc(C(=O)c4cccc([N+](=O)[O-])c4)cc3C2=O)c1	-7%	-7%	-9%	-29%	-40%	56µM*
C/C(=N\NC(=O)c1ccc(CSc2nc(C)cc(C)n2)cc1)c1ccco1	3%	9%	56µM*	103%	-24%	-8%
COc1ccc(/C=N/NC(=O)c2nn(-c3ccc(C)c(C)c3)c(=O)c3ccccc23)cc1	-1%	-14%	10%	16%	2%	-13%
SMILES	FEN1 inh	WRN helicase inh	POLB inh	Pol iota inh	Pol kappa inh	Pol eta inh
COc1ccc2[nH]cc(CCNc3ncnc4ccc(-c5cccnc5)cc34)c2c1	/	/	/	/	0%[60.1 µM]	/
CC(C)=C1C(=O)NN(c2ccc(F)c(Cl)c2)C1=O	-19%	?	?	?	25µM*	-7%
O=c1oc(-c2ccc(O)c(O)c2)cc2cccc(O)c12	?	?	/	?	?	35µM*
CCC(Sc1nncn2c1cc1occc12)C(=O)Nc1ccc(C)c(Cl)c1 (configuration not stated)	-2%	/	2%	-6%	-11%	-1%
O=C(CSc1nc2nc(-c3cccs3)cc(C(F)(F)F)c2c(=O)[nH]1)Nc1ccc(F)c(F)c1	?	?	28µM*	?	?	32µM*
Cc1ccc(NC(=O)NC(=O)N(C(C)C)S(=O)(=O)c2ccc(C)cc2)cc1	19%	2%	89µM*	7%	-10%	6%
Cc1ccc(-c2noc(-c3ccc(N4CCCCC4C)c([N+](=O)[O-])c3)n2)cc1 (configuration not stated)	-3%	/	2%	-29%	-7%	1%
O=C(Oc1cc(=O)oc2c1c(=O)n1c3c(cccc23)CC1)c1ccccc1	?	-25%	40µM*	?	-8%	-12%
Cc1ccc(N(Cc2cccs2)C(=O)C(C)Oc2ccc(Cl)c(C)c2)cc1 (configuration not stated)	-22%	/	4%	?	?	-24%
N#Cc1c(NCCN)nc(-c2ccco2)c2c1CCCC2	-20%	6%	56µM*	-4%	-9%	-14%
Cc1cccc2c1-c1sc(C(=O)N(C)c3cccc(Cl)c3)cc1CO2	-2%	/	-5%	-17%	-2%	-22%
Cc1nnc(NC(=O)c2cccc(S(=O)(=O)N3CCc4ccccc43)c2)s1	3%	-13%	4%	2%	-4%	3%
O=C1c2cc(O)cc(O)c2OC[C@@H]1c1ccc(O)c(O)c1	/	/	/	/	15µM*	/
COc1ccc(/C=C/c2ccccn2)cc1	-1%	/	/	11%	-3%	/
O=C(COC(=O)CCCc1nc2ccccc2s1)Nc1ncc(Cl)cc1Cl	-2%	-14%	40µM*	96%	0%	?
Cc1ccccc1-n1c(=O)/c(=C\c2ccco2)s/c1=C(/C#N)C(=O)Nc1ccccc1	11%	-13%	12%	-2%	-31%	-3%
Cc1c(Cl)cccc1NC(=O)CCS(=O)(=O)c1ccc2c(c1)CC(C)N2C(=O)C1CC1 (configuration not stated)	-3%	/	-21%	9%	-5%	-19%
Cc1ccc(/C=C2/SC(=O)NC2=S)o1	40µM*	40µM*	20µM*	7.1µM*	18µM*	8.9µM*

Compound activity from PubChem BioAssay.
